Measured values reported in PubChem BioAssay (Tox21).
Inconclusive results are not listed. A number with no mark means an inactive call. Calls come from the whole dose curve.

Experiment: qHTS assay for small molecule agonists of the antioxidant response element (ARE) signaling pathway - cell viability counter screen (AID 743203); note: nearly all actives have a fitted effect of over 55% in size
Conditions: ARE-bla HepG2 viability, CellTiter-Glo luminescence, 16 h; series mostly up to 73.3 µM; viability change, negative = cytotoxic: at the top concentration
Text: National Center for Advancing Translational Sciences [NCATS]
NIH Chemical Genomics Center [NCGC]
U.S. Environmental Protection Agency [EPA]
National Institutes of Environmental Health Sciences [NIEHS]
National Toxicology Program [NTP]
U.S. Food and Drug Administration [FDA]
Oxidative stress has been implicated in the pathogenesis of a variety of diseases ranging from cancer to neurodegeneration. The antioxidant response element (ARE) signaling pathway plays an important role in the amelioration of oxidative stress. The CellSensor ARE-bla HepG2 cell line (Invitrogen) can be used for analyzing the Nrf2/antioxidant response signaling pathway. Nrf2 (NF-E2-related factor 2) and Nrf1 are transcription factors that bind to AREs and activate these genes. The CellSensor ARE-bla Hep G2 cell line contains a beta-lactamase reporter gene under control of the Antioxidant Response Element (ARE) stably integrated into HepG2 cells. The activation of the report gene under culture conditions can be detected by fluorescence intensity. This cell line has been used to screen the Tox21 10K compound library to identify agonists that induce oxidative stress. The cytotoxicity of the Tox21 compound library against the ARE-bla cell line was tested in parallel by measuring the cell viability using CellTiter-Glo assay (Promega, Madison, WI) in the same wells.
Tox21 Assay Protocol Summary:
ARE-bla HepG2 cells were dispensed at 2,000 cells/5 ul/well in 1536-well white wall/solid bottom plates using a Multidrop Combi (ThermoFisher Scientific, Waltham, MA) dispenser. After the assay plates were incubated at 37C/5% CO2 for 5 hrs, 23 nL of compounds dissolved in DMSO, positive controls or DMSO only was transferred to the assay plate by a pintool work station (Kalypsys, San Diego, CA). The plates were incubated at 37C/5% CO2 for 16 hrs, followed by addition of 4 ul/well of CellTiter-Glo reagent into the assay plates using a Flying Reagent Dispenser (Aurora Discovery, San Diego, CA). After 30 min incubation at room temperature, the luminescence intensity in the assay plates was measured using a ViewLux (PerkinElmer, Shelton, CT) plate reader.
% is set by controls: 0 for no effect and ±100 for the full control effect.

SMILES | viability change, negative = cytotoxic
CO[Si](CCCCl)(OC)OC | -9.07%
CCCCCCCCCCCCC | -6.29%
O=C(O)/C=C/c1ccccc1 | 16%
O=[Si]=O | 4.15%
CC(=O)OCC(=O)[C@@]1(O)[C@H](OC(C)=O)C[C@H]2[C@@H]3CCC4=CC(=O)C=C[C@]4(C)[C@@]3(F)[C@@H](O)C[C@@]21C | -0.305%
CC(=O)c1ccc(OCC(=O)N2CCCCC2)cc1 | 3.63%
CCCCCCCCOC(C)=O | -3.96%
O=P(O)(O)OCC(O)CO (stereo not given) | -3.06%
CCN(Cc1cccc(S(=O)(=O)O)c1)c1ccccc1 | -5.68%
CCCCOC(=O)C(C)OC(=O)CCC (stereo not given) | 6.79%
CCOC(=O)OCC/C(SC(=O)OCC)=C(\C)N(C=O)Cc1cnc(C)nc1N | 0.0772%
c1ccc(CNc2ncnc3nc[nH]c23)cc1 | -14.3%
CC1=NN(c2ccc(S(=O)(=O)O)cc2)C(=O)C1N=Nc1ccccc1 (stereo not given) | 12.8%
CCCCCCCCCCCCOC(C)=O | 9.95%
CCCCCC1CCCC(=O)O1 (stereo not given) | 6.43%
O=C(CN1CCN(Cc2ccc3c(c2)OCO3)CC1)N1c2ccccc2Sc2ccccc21 | 1.42%
CC1CCC(C(C)(C)S)C(=O)C1 (stereo not given) | -4.42%
CC(C)COC(=O)COc1ccc(Cl)cc1Cl | 8.76%
CC(C)COC(=O)/C=C/c1ccccc1 | -17%
CC(=O)N1CCN(c2ccc(O)cc2)CC1 | -0.3%

SMILES | viability change, negative = cytotoxic
C=CCOC(=O)c1ccc(C(=O)OCC=C)c(C(=O)OCC=C)c1 | 4.62%
CC(C)=CC(C)(C)C | 1.28%
CCCCC(C)C(=O)O (stereo not given) | -11.1%
CCCOCCOCCOCCO | -1.29%
Cc1ccccc1OCC1CO1 (stereo not given) | -0.28% [at 94.8 µM]
CCCCC(=O)N(C)C | -0.682%
COc1ccc(/C=N/NC(=O)c2ccncc2)cc1OC | 9.1%
Cc1cc(O)c2c(c1)C(=O)c1cccc(O)c1C2=O | 4.43%
CO/N=C(/C(=O)N[C@@H]1C(=O)N2C(C(=O)O)=C(Cn3nnc(C)n3)CS[C@H]12)c1csc(N)n1 | 2.09%
Nc1cc(Cl)cc(S(=O)(=O)O)c1O | -13.6% [at 94.8 µM]
CNCc1ccccc1 | 7.35%
CC(C)C(=O)c1ccccc1 | -4.48%
CN=C(NC#N)NCCSCc1csc(N=C(N)N)n1 | -0.507%
Nc1ccc(C(=O)OCC(O)CO)cc1 (stereo not given) | -2.98%
OCCCCCCCl | 6.11% [at 94.8 µM]
Cc1ncc([N+](=O)[O-])n1CC(O)CCl (stereo not given) | -0.745%
CC(C)CCCCCCOC(=O)C1CCCCC1C(=O)OCCCCCCC(C)C (stereo not given) | -4.78%
CC(=O)OC[C@H]1O[C@@H](OC(C)=O)[C@H](OC(C)=O)[C@@H]1OC(C)=O | 7.85%
CCCCCCCC/C=C\CCCCCCCC(=O)OC[C@@H](O)[C@H]1OC[C@H](O)[C@H]1O | -3.12%
CNC(=O)C(c1ccccc1)c1ccccc1 | -3.04%
